PubChem BioAssay AID686964 (The Scripps Research Institute Molecular Screening Center, 2013)
About 1,100 (0.3%) of roughly 370,000 compounds were called active. Only a selection was taken, and actives are over-represented in it overall. A number with no mark means an inactive call. Cut-off read from the data, not from the text of the source: active = inhibition above about 13%; inactive = the rest.

Target: Methyl-CpG-binding domain protein 2 (Homo sapiens) (UniProt Q9UBB5)
Assay: inhibitors of MBD2 binding to methylated DNA, primary screen, biochemical, TR-FRET, DNA-binding domain, human (AID 686964)
Conditions: MBD2 binding to methylated oligonucleotide, at 4.4 µM, hits give high values

Chain of Methyl-CpG-binding domain protein 2 (Homo sapiens) (Q9UBB5 whole entry, looked up, the tested form may be a part): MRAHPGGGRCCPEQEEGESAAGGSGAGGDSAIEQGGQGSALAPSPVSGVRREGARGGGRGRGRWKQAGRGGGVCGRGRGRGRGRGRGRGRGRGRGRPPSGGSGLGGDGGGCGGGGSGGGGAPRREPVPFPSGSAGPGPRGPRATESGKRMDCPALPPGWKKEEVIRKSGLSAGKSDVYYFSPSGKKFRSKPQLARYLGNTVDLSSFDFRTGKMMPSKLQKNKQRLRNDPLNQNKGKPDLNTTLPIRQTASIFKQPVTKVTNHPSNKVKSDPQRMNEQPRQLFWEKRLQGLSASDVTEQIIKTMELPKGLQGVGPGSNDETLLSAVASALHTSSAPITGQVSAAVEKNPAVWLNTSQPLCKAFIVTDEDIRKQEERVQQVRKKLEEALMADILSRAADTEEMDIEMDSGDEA

SMILES | inhibition
CN1C(c2ccc(F)cc2)=CS/C1=C(/C#N)c1nnc2n1-c1ccccc1SC2 | -4.62%
CNC(=O)C[C@H]1C(=O)N(c2ccc(OC)cc2)C[C@@H]1Cc1ccccc1 | 13.2% (active)
CCC(=O)OCCCN1C(=O)CCC12CCC(c1ccccc1)CC2 (stereo not given) | 3.38%
O=P(c1cccs1)(c1cccs1)c1cccs1 | 0.79%
COc1ccc(-c2ccc(CCC(=O)O)n2-c2ccc(O)cc2)cc1 | -0.88%
Cc1cc(C)c(S(=O)(=O)Nc2c(C)n(C)n(-c3ccccc3)c2=O)cc1[N+](=O)[O-] | -5.79%
C=CCn1c(=S)[nH]c2scc(-c3ccco3)c2c1=O | 21.2% (active)
COc1ccc(Cl)cc1NC(=O)COC(=O)c1ccc(Br)o1 | -1.28%
O=C(NS(=O)(=O)c1cccs1)[C@H]1O[C@@H](n2ccc(=O)[nH]c2=O)[C@H](O)[C@@H]1O | 3.05%
CC(=O)Nc1cccc(C(=O)OCN2C(=O)c3ccccc3C2=O)c1 | 6.26%
Cc1c(NS(=O)(=O)c2cc(C(=O)NCCc3ccc(F)cc3)cc(Cl)c2Cl)c(=O)n(-c2ccccc2)n1C | 26.3% (active)
CCCC1CCC2(CCCN2CCOC(=O)NCc2ccccc2)CC1 (stereo not given) | 3.95%
CCn1c(=O)n2n(c1=O)[C@@]1(C=C3CCCC[C@H]32)N=C(NC(=O)c2ccccc2)N(Cc2ccccc2)[C@H]1Cc1ccccc1 | -2.62%
COC(=O)CNc1nc(Cl)nc(N2CCC(C)CC2)n1 | 2.21%
COc1ccccc1C(=O)NNC(=O)CCN1C(=O)/C(=C\c2ccccc2)SC1=S | 13.2% (active)
C[C@H]1[C@H](NC(=O)c2cccc(N(C)C)c2)CC[C@@]23CCCN2C(=O)CCC[C@@H]13 | -0.56%
C=CCN1C(=O)c2ccc(C(=O)N3CCC(C(=O)OCC)CC3)cc2C1=O | 16.8% (active)
CCC(NC(=O)C1C2C=CC3(CN(Cc4ccccc4)C(=O)C13)O2)c1ccccc1 (stereo not given) | 0.25%
COc1ccc(Cl)cc1NC(=O)CN(C)Cc1ccc(OC)c(OC)c1 | 0.39%
COCCNC(=S)c1ccc(OC)cc1 | 0.26%
Cc1c(C(=O)N2CC(C)OC(C)C2)sc2nc(-c3ccccc3)cn12 (stereo not given) | -0.32%
O=C(CC1CCCCC1)Nc1c2c(nn1-c1ccc(F)cc1)CS(=O)(=O)C2 | 15.6% (active)
CC(C)(C)NC(=O)COC(=O)c1cc(Cl)ccc1[N+](=O)[O-] | -1.21%
Cc1cc(Cl)ccc1N1C(=O)CC(SCCC(=O)O)C1=O (stereo not given) | 2.13%
C=CCN1C(=O)[C@@H](CC(=O)N2CCN(C(=O)c3ccco3)CC2)[C@]2(C(=O)OC)CCCCC=C12 | 3.2%
Cc1cc(C(=O)OCC(=O)Nc2nccs2)c2ccccc2n1 | 8.33%
CC(=O)N1CCc2cc(S(=O)(=O)NCCC(=O)N3CCCC3)ccc21 | 0.46%
CCc1ccccc1NC(=O)CN(c1ccc(OC)cc1OC)S(=O)(=O)c1ccccc1[N+](=O)[O-] | 2.54%

SMILES | inhibition
CCC[C@H]1C(=O)CC[C@@]23CCCN2C(=O)CCC[C@@H]13 | -0.46%
CCSc1ccccc1C(=O)NCc1ccc(OC)cc1 | -9.91%
O=C1CC[C@@]23CCCN2C(=O)CCC[C@H]3[C@H]1Cc1ccccc1 | 1.8%
COc1cccc2c1C(=O)c1c(O)c3c(c(O)c1C2=O)CC(O)(C(C)=NNC(=O)c1ccc(Cl)c(Cl)c1)CC3OC1CC(N)C(O)C(C)O1 (stereo not given) | 111% (active)
COC(=O)c1ccc(SCc2ccccc2)nc1 | -4.53%
Cc1nn(-c2ncc(C(F)(F)F)cc2Cl)c(=O)n1-c1ccccc1 | 3.32%
Cc1cccc(CN2CCN(C3CN(Cc4cn(Cc5cc(C)cc(C)c5)nn4)S(=O)(=O)C3)CC2)c1 (stereo not given) | 17.4% (active)
Cc1nc(S(=O)(=O)c2ccc(Br)cc2)nc2c1CCC2 | 1.36%
O=C(NCCc1c[nH]c2ccccc12)OCc1cn(-c2c(F)cccc2F)nn1 | -6.28%
O=c1ccc2c(-c3ccccc3S(=O)(=O)O)c3ccc(O)c(O)c3oc-2c1O | 97.2% (active)
CC1CCCCC12NC(=O)N(CC(=O)Nc1ccc(S(=O)(=O)Nc3ncccn3)cc1)C2=O (stereo not given) | 5.36%
Cc1ccc(CNC(=O)CC(NC(=O)c2ccccc2)c2ccccc2)cc1 (stereo not given) | -3.58%
CO/N=C/CC(=O)c1ccc(OC)cc1 | -0.8%
Cc1ccc(S(=O)(=O)Cn2nnnc2CN2CCN(Cc3ccc4c(c3)OCO4)CC2)cc1 | 0.18%
COCCn1c(CN2CCC(Cc3ccccc3)CC2)nc2c1c(=O)n(C)c(=O)n2C | 4.97%
COCCN1CCN(C(=O)c2cc(COc3ccc(F)cc3Cl)on2)CC1 | 2.22%
COc1ccc(OCc2cc(C(=O)NCC3(C)COC3)no2)c(Cl)c1 | 17.4% (active)
C=CCN(C(=O)[C@@H](CCCC)[C@@H](O)c1ccc(Cl)cc1)c1ccccc1 | 15.9% (active)
O=C(c1ccc(F)cc1)c1c[nH]c(C(=O)NCc2cccnc2)c1 | 4.31%
CSc1nnc(-c2ccc(C(F)(F)F)cn2)o1 | 2.79%
Cc1ccc(Cn2cc(CN3[C@@H](C)COc4cc(Br)ccc4S3(=O)=O)nn2)cc1 | -5.2%
O=C1NC(=O)C(c2ccc(Cl)cc2)N1 (stereo not given) | 0.89%
C=C(C)C#CC(Cc1ccccc1)NCC1CC1 (stereo not given) | -0.24%
COC(=O)c1ccc2nc(C3CCCCC3)c(Cc3cccc(F)c3)n2c1 | 19% (active)
CCOC(=O)c1ccn(-c2nc(-c3ccco3)cc(C(F)(F)F)n2)n1 | 1.89%
COC(=O)C1=C(C)N(Cc2ccccc2C(F)(F)F)C(=NCc2ccc(C(F)(F)F)cc2)NC1c1ccc(F)cc1 (stereo not given) | 2.2%
CCOc1ccc(N(CC(=O)NCCc2ccc(F)cc2)S(=O)(=O)c2ccccc2)cc1 | 4.6%
